Screen size: about 5,500 compounds; about 2,000 (36%) were called active. Another 18% or so got no clear call; they are omitted. Rule as the data show it: active = normalized growth mostly below about 0.91 (no sharp cut-off); inconclusive = no clear call, values can overlap the other calls; inactive = mostly above about 0.92. The list shows a part of the results.
Experiment: chemical genetic growth profiling, strain panel (AID 1159580);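 also: tested at 20 µM; growth read once vehicle control cultures reached saturation at 30 °C; 1 = growth at the plate median or of vehicle wells; lower values mean less growth of the strain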
Settings: growth OD

Measured: normalized growth

CCn1cc(C(=O)O)c(=O)c2cc(F)c(N3CCNCC3)nc21
inactive: S. cerevisiae deletion strains, locus YJR066W, strain TOR1, active compounds read low 0.976 | S. cerevisiae deletion strains, locus YJR075W, strain HOC1, active compounds read low 1.01 | S. cerevisiae deletion strains, locus YKL009W, strain mrt4, active compounds read low 1.01 | S. cerevisiae deletion strains, locus YKL068W, active compounds read low 1.01 | S. cerevisiae deletion strains, locus YKL085W, strain MDH1 (second series), active compounds read low 1.01 | S. cerevisiae deletion strains, locus YKL085W, strain MDH1, active compounds read low 1.01 | S. cerevisiae deletion strains, locus YKL160W, strain elf1, active compounds read low 1 | S. cerevisiae deletion strains, locus YKL190W, strain CNB1, active compounds read low 1.02 | S. cerevisiae deletion strains, locus YKR001C, strain vps1, active compounds read low 1.02 | S. cerevisiae deletion strains, locus YKR026C, strain gcn3, active compounds read low 0.989 | S. cerevisiae deletion strains, locus YKR091W, strain srl3, active compounds read low 0.983 | S. cerevisiae deletion strains, locus YLL001W, strain dnm1, active compounds read low 0.991 | S. cerevisiae deletion strains, locus YLL026W, active compounds read low 0.992 | S. cerevisiae deletion strains, locus YLL041C, strain sdh2, active compounds read low 0.964 | S. cerevisiae deletion strains, locus YLR027C, strain aat2, active compounds read low 0.989 | S. cerevisiae deletion strains, locus YLR039C, strain RIC1, active compounds read low 1.01 | S. cerevisiae deletion strains, locus YLR058C, strain SHM2, active compounds read low 1.02 | S. cerevisiae deletion strains, locus YLR102C, strain apc9, active compounds read low 1.01 | S. cerevisiae deletion strains, locus YLR113W, strain HOG1, active compounds read low 1.08 | S. cerevisiae deletion strains, locus YLR221C, strain rsa3, active compounds read low 0.984 | S. cerevisiae deletion strains, locus YLR258W, strain gsy2, active compounds read low 0.987 | S. cerevisiae deletion strains, locus YLR262C, strain YPT6 (second series), active compounds read low 0.945 | S. cerevisiae deletion strains, locus YLR262C, strain YPT6, active compounds read low 1.03 | S. cerevisiae deletion strains, locus YLR268W, strain sec22, active compounds read low 1.01 | S. cerevisiae deletion strains, locus YLR320W, strain mms22, active compounds read low 0.999 | S. cerevisiae deletion strains, locus YLR330W, strain CHS5, active compounds read low 1.01 | S. cerevisiae deletion strains, locus YLR342W, strain FKS1 (second series), active compounds read low 1.03 | S. cerevisiae deletion strains, locus YLR342W, strain FKS1, active compounds read low 0.981 | S. cerevisiae deletion strains, locus YLR357W, strain rsc2, active compounds read low 0.897 | S. cerevisiae deletion strains, locus YLR370C, strain arc18, active compounds read low 0.975 | S. cerevisiae deletion strains, locus YLR371W, strain rom2, active compounds read low 1.02 | S. cerevisiae deletion strains, locus YLR384C, strain iki3, active compounds read low 0.983 | S. cerevisiae deletion strains, locus YLR418C, strain cdc73, active compounds read low 1.01 | S. cerevisiae deletion strains, locus YML016C, strain PPZ1, active compounds read low 1.01 | S. cerevisiae deletion strains, locus YML032C, strain rad52, active compounds read low 1.02 | S. cerevisiae deletion strains, locus YML120C, strain ndi1, active compounds read low 0.983 | S. cerevisiae deletion strains, locus YML124C, strain tub3, active compounds read low 1.01 | S. cerevisiae deletion strains, locus YMR058W, strain fet3, active compounds read low 0.982 | S. cerevisiae deletion strains, locus YMR078C, strain ctf18, active compounds read low 1 | S. cerevisiae deletion strains, locus YMR125W, strain sto1, active compounds read low 0.973 | S. cerevisiae deletion strains, locus YMR129W, active compounds read low 0.981 | S. cerevisiae deletion strains, locus YMR205C, strain PFK2, active compounds read low 1.01 | S. cerevisiae deletion strains, locus YMR223W, strain ubp8, active compounds read low 1.02 | S. cerevisiae deletion strains, locus YMR231W, strain pep5, active compounds read low 0.991 | S. cerevisiae deletion strains, locus YMR307W, strain GAS1, active compounds read low 1.02 | S. cerevisiae deletion strains, locus YNL067W, strain RPL9B, active compounds read low 1 | S. cerevisiae deletion strains, locus YNL071W, strain lat1, active compounds read low 0.968 | S. cerevisiae deletion strains, locus YNL153C, strain GIM3, active compounds read low 0.99 | S. cerevisiae deletion strains, locus YNL183C, strain NPR1, active compounds read low 0.982 | S. cerevisiae deletion strains, locus YNL209W, strain ssb2, active compounds read low 0.971 | S. cerevisiae deletion strains, locus YNL233W, strain BNI4, active compounds read low 0.978 | S. cerevisiae deletion strains, locus YNL248C, strain rpa49, active compounds read low 0.989 | S. cerevisiae deletion strains, locus YNL250W, strain rad50, active compounds read low 1.03 | S. cerevisiae deletion strains, locus YNL271C, strain bni1, active compounds read low 1.02 | S. cerevisiae deletion strains, locus YNL298W, strain CLA4, active compounds read low 1.01 | S. cerevisiae deletion strains, locus YNL307C, strain MCK1, active compounds read low 1.02 | S. cerevisiae deletion strains, locus YNL322C, strain KRE1 (second series), active compounds read low 0.976 | S. cerevisiae deletion strains, locus YNR049C, strain mso1, active compounds read low 0.981 | S. cerevisiae deletion strains, locus YNR052C, strain pop2, active compounds read low 1.02 | S. cerevisiae deletion strains, locus YOL006C, strain TOP1, active compounds read low 1.02 | S. cerevisiae deletion strains, locus YOL012C, strain htz1 1.02 | S. cerevisiae deletion strains, locus YOL147C, strain pex11, active compounds read low 1.02 | S. cerevisiae deletion strains, locus YOR001W, strain rrp6, active compounds read low 0.987 | S. cerevisiae deletion strains, locus YOR061W, strain CKA2, active compounds read low 1.02 | S. cerevisiae deletion strains, locus YOR069W, strain VPS5, active compounds read low 1.01 | S. cerevisiae deletion strains, locus YOR070C, strain gyp1, active compounds read low 0.993 | S. cerevisiae deletion strains, locus YOR080W, strain dia2, active compounds read low 0.993 | S. cerevisiae deletion strains, locus YOR083W, strain WHI5, active compounds read low 0.99 | S. cerevisiae deletion strains, locus YOR106W, strain vam3, active compounds read low 0.988 | S. cerevisiae deletion strains, locus YOR136W, strain idh2, active compounds read low 1.01 | S. cerevisiae deletion strains, locus YOR144C, strain elg1, active compounds read low 1.01 | S. cerevisiae deletion strains, locus YOR184W, strain ser1, active compounds read low 1.02 | S. cerevisiae deletion strains, locus YOR231W, strain MKK1, active compounds read low 1.05 | S. cerevisiae deletion strains, locus YOR265W, strain rbl2, active compounds read low 0.986 | S. cerevisiae deletion strains, locus YOR270C, strain vph1, active compounds read low 0.991 | S. cerevisiae deletion strains, locus YOR290C, strain snf2, active compounds read low 0.961 | S. cerevisiae deletion strains, locus YOR316C, strain cot1, active compounds read low 1.02 | S. cerevisiae deletion strains, locus YPL051W, strain arl3, active compounds read low 0.994 | S. cerevisiae deletion strains, locus YPL078C, strain atp4, active compounds read low 0.984 | S. cerevisiae deletion strains, locus YPL106C, strain sse1, active compounds read low 0.947 | S. cerevisiae deletion strains, locus YPL240C, strain hsp82, active compounds read low 0.977 | S. cerevisiae deletion strains, locus YPL241C, strain CIN2, active compounds read low 1.01 | S. cerevisiae deletion strains, locus YPL256C, strain CLN2, active compounds read low 1.04 | S. cerevisiae deletion strains, locus YPR119W, strain clb2, active compounds read low 1.01 | S. cerevisiae deletion strains, locus YPR141C, strain kar3, active compounds read low 1.01 | S. cerevisiae deletion strains, locus YPR163C, strain tif3, active compounds read low 1.03 | S. cerevisiae deletion strains, locus YPR167C, strain met16, active compounds read low 1.01 | S. cerevisiae deletion strains, strain wtn01, active compounds read low 1.01 | S. cerevisiae strains, strain wild type, active compounds read low 1.02
